Data as given in the supplement of paper PMC6555819.

What was measured:
Test in all cases: PBM binding z-score (relative to random genomic background probes); higher = stronger binding; sequences stand for … in GC…GCGATTGACAGCGTAGAATGAAGG
[1] = system: PPARg:RXRa DBDmut IVT, anti-RXR (DBD mutation: RXRa K156A/R161A, NR concentration 270 nM, RXRa partner concentration 90 nM)
In short: (§1)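 Regression normalization was applied to scanned fluorescence from custom Agilent 4×180K protein-binding microarrays. Before scanning, arrays were incubated 1 h with ligand-free nuclear receptor dimers, and binding was detected with antibodies against each partner (one per run). Binding z-scores use the random background probes as reference.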

[2] = system: PPARg:RXRa IVT, anti-PPARg (NR concentration 270 nM, RXRa partner concentration 90 nM)
In short: as §1

[3] = system: PPARg DBDmut:RXRa IVT, anti-PPARg (DBD mutation: PPARg1 K132A/R137A, NR concentration 270 nM, RXRa partner concentration 90 nM)
In short: as §1

[4] = system: PPARg DBDmut IVT, anti-PPARg (DBD mutation: PPARg1 K132A/R137A, NR concentration 270 nM)
In short: as §1

[5] = system: PPARg homodimer (NR concentration 180 nM)
In short: as §1

[6] = system: PXR:RXRa (NR concentration 270 nM, RXRa partner concentration 90 nM)
In short: as §1

[7] = system: PXR homodimer (NR concentration 270 nM)
In short: as §1

[8] = system: RARa:RXR (NR concentration 270 nM, RXRa partner concentration 90 nM)
In short: as §1

[9] = system: RARa homodimer (NR concentration 270 nM)
In short: as §1

[10] = system: RARb:RXRa (NR concentration 270 nM, RXRa partner concentration 90 nM)
In short: as §1

Row | Sequence | PBM binding z-score [1] | PBM binding z-score [2] | PBM binding z-score [3] | PBM binding z-score [4] | PBM binding z-score [5] | PBM binding z-score [6] | PBM binding z-score [7] | PBM binding z-score [8] | PBM binding z-score [9] | PBM binding z-score [10]
1 | GCTGGCAGGCCATTTGGGTCACTCAATGACGGGC | 0.621 | 1.63 | -1.06 | -1.22 | -0.317 | 0.654 | 0.117 | 0.679 | -0.882 | 1.63
2 | ATATGTAGGTTAGCCGGGGTCATTCAGACTAGGC | 7.11 | 6.89 | 1.14 | 1.79 | 2.77 | 6.72 | 4.32 | 6.2 | 0.664 | 3.31
3 | TGAATGAGGTTATAAGATCAGGGAACGTTGCAAA | 1.08 | 1.54 | 0.481 | 0.281 | -0.132 | 0.601 | -0.261 | 1.25 | 0.0131 | 1
4 | ATCTCTAGGTAAAAGTTCAGTGAGTCCCGAGGAT | 2.37 | 3.88 | 1.34 | 1.28 | 1.47 | 2.06 | 2.57 | 1.47 | 0.867 | 2.21
5 | ATCTCTACGTAAGACTCAGTTCAGTGAAGAACGC | -0.086 | 0.118 | 0.872 | 1.57 | 0.776 | 1.09 | 1.22 | 0.208 | 0.199 | 0.279
6 | AAATGTAGGTTAGCTGGGGTCATTCAGACTAGGC | 7.19 | 7.11 | 4.54 | 3.23 | 3.17 | 6.55 | 4.04 | 6.04 | 0.836 | 3.28
7 | CCTACCAGGCCAGGGTCACTCAAGCATTTCGCTT | -0.315 | 1.13 | -1.07 | -1.26 | 1.75 | 2.39 | 0.0777 | 2.79 | 0.657 | 2.65
8 | GCTGCTAGGTCAGGTTGATCAGCTAACGGGTACG | 3.25 | 2.17 | -1.1 | -0.366 | 0.196 | 0.316 | -0.392 | 0.656 | -0.919 | 3.06
9 | CCGACTGAGGCAAGGTTACCATAACGCACAGCCA | -0.0464 | -0.0439 | -0.139 | -0.814 | 0.4 | 0.18 | -0.0704 | 0.645 | 0.194 | 0.904
10 | TCTGCTAGGTCAGTTTGTCAGCTAACGAGCTGCC | 2.1 | 2.5 | 0.124 | 0.15 | -0.156 | 0.322 | -0.604 | 0.454 | -0.407 | 2.72
11 | GGAACGACGGCAAGTTGATAGCAGAGTTTGATGG | -0.476 | -0.312 | -0.309 | -0.721 | -0.705 | -0.547 | 0.0619 | -0.23 | -0.783 | -0.715
12 | ACTATTAGTTGAGACGAGGGCACCCGATAGGTTG | -0.207 | 0.476 | 0.77 | 0.797 | -0.607 | 1.33 | 0.328 | 1.2 | 0.511 | 0.966
13 | GCTGGTAGGTCAGGTTGGTCAGCTAACGGGTACG | 3.54 | 3.65 | -0.271 | 0.163 | 1.32 | 0.581 | 0.431 | 0.986 | 0.462 | 3.16
14 | CCTACAGGGCCACGAAAGGTCATTGATTCAGTGA | 0.816 | 1.87 | -0.216 | -0.41 | 2.63 | 5.61 | 1.86 | 5.07 | 1.07 | 4.32
15 | GGAACCAGGGCAAGTTGATAGCAGAGTTTGATGG | 4.63 | 3.75 | 0.246 | 1.22 | 1.02 | 0.554 | 0.742 | 0.217 | 0.68 | 2.26
16 | TTATCAAGGTGAGCTGAGGTCGTTGATCCAACTC | 1.53 | 2.79 | 0.246 | -0.126 | 0.465 | 4.8 | 0.706 | 1.99 | -0.272 | 1.85
17 | TAGCCTAGGTCATTCAGGGGCCTGTATAGAAAGC | 1.43 | 2.65 | -0.0905 | -0.0908 | 0.863 | 1.75 | -0.488 | 2.51 | -0.792 | 3.52
18 | CCTACTGGGCCTCGAAAGGTCATTGATTCAGTGA | 2.57 | 3.15 | -1.13 | -0.00532 | 2.06 | 4.88 | 1.11 | 4.9 | 0.198 | 3.66
19 | CCTTACGGGTCAAGGTTATAGCGCGGGTGGTACG | 2.04 | 3.57 | -0.278 | 0.175 | 1.9 | 3.27 | -0.0779 | 3.94 | 0.367 | 4.29
20 | TGTTGTAGATCAAGCAGGTTAAGAAAGCCTGAGT | -0.275 | 0.329 | 0.0224 | -0.646 | -0.211 | 0.13 | 0.0391 | 0.16 | 0.163 | -0.116
21 | TCTAGCAGGCCAGAGGGTCACTCACGAGGTACGG | 0.776 | 0.783 | -0.376 | -1.19 | 1.31 | 1.51 | -0.605 | 2.52 | -0.397 | 2.25
22 | GTACCACGGTGAATAGGTCGTTGATGAGTAGGCG | -0.0107 | 0.889 | -0.572 | -0.695 | 0.25 | 0.0182 | -0.47 | 0.233 | -0.371 | 0.587
23 | TCTCGGAGGACACGGAAGGTCAGAGCTCGACATC | 1.04 | 1.13 | -0.462 | -0.403 | 1.27 | 2.53 | 0.114 | 2.45 | -0.138 | 3.44
24 | TCTTCTAGATCAGCAGGTTAAGAAAGCTGGCCAA | 1.75 | 0.956 | -0.541 | -0.141 | -0.0964 | 0.0261 | -0.795 | 0.252 | -0.167 | 0.235
25 | CGAACTAGGTCATCTAGGACAGTGAATACATTGA | 8.06 | 8.21 | 3.51 | 1.83 | 2.99 | 1.73 | 0.602 | 2.23 | 0.753 | 3.92
